Results reported in article PMC7862700, “An all-to-all approach to the identification of sequence-specific readers for epigenetic DNA modifications on cytosine”.

Tests used:
Assay in all cases: DAPPL (digital affinity profiling via proximity ligation, sequencing); 10 mM Tris-HCl pH 7.5, 50 mM NaCl, 1 mM DTT, 4% glycerol, room temperature, 30 min; GST-TFs on glutathione beads, 16-mer random dsDNA library, 0.1% formaldehyde crosslink after washing; high values mean tight binding
Details in all cases: protein: recombinant; tags: N-terminal GST; dsDNA, one strand shown
FLI1 = target: T1, FLI1 (Homo sapiens, UniProt Q01543 1-452)
T1 sequence: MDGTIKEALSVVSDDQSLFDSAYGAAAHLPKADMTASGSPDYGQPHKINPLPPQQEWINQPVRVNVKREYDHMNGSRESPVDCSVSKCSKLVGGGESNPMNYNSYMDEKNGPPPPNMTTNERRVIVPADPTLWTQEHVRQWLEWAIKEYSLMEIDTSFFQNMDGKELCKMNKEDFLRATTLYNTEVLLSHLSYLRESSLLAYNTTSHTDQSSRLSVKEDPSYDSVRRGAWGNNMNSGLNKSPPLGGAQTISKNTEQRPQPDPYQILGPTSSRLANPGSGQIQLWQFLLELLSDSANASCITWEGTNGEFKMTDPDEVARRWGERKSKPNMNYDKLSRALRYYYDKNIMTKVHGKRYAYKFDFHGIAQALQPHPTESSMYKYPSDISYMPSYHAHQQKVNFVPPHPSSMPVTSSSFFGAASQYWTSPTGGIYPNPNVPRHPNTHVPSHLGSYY
In short: (§1)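 Binding signal is each hexamer's read frequency for a factor divided by its frequency in the tag-only sample. The factors were GST-fused human transcription factors from yeast, captured on glutathione beads, DNA-barcoded and pooled with that sample. Pools were incubated with 200 nmole of a random double-stranded 16-mer DNA library in Tris/NaCl/DTT/glycerol buffer at room temperature for 30 min, then washed, crosslinked with 0.1% formaldehyde, proximity-ligated with BsaI/T4 ligase (1 h, 37 °C), PCR-amplified and sequenced on an Illumina NextSeq500.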

ELK1 = target: T2, ELK1 (Homo sapiens, UniProt P19419 1-428)
T2 sequence: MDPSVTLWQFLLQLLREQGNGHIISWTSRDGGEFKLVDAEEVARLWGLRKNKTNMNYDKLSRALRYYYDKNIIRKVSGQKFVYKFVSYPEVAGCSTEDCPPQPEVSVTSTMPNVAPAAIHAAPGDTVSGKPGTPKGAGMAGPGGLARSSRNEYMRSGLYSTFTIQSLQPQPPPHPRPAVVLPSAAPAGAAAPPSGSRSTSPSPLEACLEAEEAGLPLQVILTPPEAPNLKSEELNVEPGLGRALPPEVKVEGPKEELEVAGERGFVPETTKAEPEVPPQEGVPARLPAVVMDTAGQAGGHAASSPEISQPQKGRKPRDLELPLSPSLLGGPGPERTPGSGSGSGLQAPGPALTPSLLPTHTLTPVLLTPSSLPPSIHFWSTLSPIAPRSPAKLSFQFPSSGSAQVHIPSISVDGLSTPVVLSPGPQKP
In short: as §1

ELF1 = ELF1 (Homo sapiens, UniProt P32519 1-619)
In short: as §1

EHF = target: T3, EHF (Homo sapiens, UniProt Q9NZC4 1-300)
T3 sequence: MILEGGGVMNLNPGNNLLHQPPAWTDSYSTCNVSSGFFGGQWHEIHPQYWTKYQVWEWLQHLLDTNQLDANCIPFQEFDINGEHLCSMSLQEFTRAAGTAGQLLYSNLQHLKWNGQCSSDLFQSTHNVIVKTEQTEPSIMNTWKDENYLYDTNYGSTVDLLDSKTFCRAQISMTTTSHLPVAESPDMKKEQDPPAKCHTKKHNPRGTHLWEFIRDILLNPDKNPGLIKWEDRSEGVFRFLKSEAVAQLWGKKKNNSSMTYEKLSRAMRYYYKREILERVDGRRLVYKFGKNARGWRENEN
In short: as §1

SPIB = SPIB (Homo sapiens, UniProt Q01892 1-262)
In short: as §1

SPIC = target: T4, SPIC (Homo sapiens, UniProt Q8N5J4 1-248)
T4 sequence: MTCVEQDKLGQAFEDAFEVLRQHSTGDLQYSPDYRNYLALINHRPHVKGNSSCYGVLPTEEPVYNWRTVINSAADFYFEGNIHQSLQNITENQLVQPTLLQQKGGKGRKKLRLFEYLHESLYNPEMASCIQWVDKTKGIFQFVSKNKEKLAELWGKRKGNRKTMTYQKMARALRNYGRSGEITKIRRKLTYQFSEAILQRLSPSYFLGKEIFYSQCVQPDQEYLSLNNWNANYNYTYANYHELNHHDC
In short: as §1

ELF4 = ELF4 (Homo sapiens, UniProt Q99607 1-663)
In short: as §1

ELK4 = target: T5, ELK4 (Homo sapiens, UniProt P28324-2 1-405)
T5 sequence: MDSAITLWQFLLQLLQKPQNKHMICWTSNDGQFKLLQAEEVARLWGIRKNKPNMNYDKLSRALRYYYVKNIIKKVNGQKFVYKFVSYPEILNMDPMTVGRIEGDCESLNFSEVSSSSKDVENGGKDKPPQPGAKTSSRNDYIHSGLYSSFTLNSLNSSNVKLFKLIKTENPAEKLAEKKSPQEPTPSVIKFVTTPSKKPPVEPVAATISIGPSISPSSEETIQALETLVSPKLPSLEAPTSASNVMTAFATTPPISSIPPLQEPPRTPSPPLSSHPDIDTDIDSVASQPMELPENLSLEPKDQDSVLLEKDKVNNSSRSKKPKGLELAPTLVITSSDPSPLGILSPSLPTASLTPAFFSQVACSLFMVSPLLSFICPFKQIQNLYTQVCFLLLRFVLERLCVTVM
In short: as §1

ETV1 = ETV1 (Homo sapiens, UniProt P50549 1-477)
In short: as §1

ERF = target: T6, ERF (Homo sapiens, UniProt P50548 1-548)
T6 sequence: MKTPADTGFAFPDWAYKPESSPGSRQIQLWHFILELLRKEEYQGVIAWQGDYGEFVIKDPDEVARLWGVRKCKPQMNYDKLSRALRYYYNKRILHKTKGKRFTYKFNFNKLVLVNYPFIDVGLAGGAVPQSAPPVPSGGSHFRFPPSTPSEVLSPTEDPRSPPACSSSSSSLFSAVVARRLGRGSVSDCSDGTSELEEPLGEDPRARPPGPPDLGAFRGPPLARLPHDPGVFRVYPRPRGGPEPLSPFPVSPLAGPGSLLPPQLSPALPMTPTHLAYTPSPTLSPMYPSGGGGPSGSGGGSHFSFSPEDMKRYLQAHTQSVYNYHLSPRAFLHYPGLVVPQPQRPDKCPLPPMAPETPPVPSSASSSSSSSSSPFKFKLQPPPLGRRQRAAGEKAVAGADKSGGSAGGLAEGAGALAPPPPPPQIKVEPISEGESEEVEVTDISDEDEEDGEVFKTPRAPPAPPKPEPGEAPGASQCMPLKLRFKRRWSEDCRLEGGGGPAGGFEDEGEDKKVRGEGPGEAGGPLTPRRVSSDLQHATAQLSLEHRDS
In short: as §1

ETV3L = target: T7, ETV3L (Homo sapiens, UniProt Q6ZN32 1-361)
T7 sequence: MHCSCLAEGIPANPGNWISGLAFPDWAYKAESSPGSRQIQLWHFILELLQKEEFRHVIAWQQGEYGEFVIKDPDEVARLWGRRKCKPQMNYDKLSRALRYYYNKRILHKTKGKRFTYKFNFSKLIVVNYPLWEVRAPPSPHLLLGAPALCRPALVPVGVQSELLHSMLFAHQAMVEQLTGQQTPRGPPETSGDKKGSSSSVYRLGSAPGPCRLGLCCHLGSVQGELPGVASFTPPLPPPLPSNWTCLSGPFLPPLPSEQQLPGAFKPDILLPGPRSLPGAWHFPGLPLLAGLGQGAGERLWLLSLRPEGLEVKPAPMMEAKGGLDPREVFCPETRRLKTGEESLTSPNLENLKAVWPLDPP
In short: as §1

ETS2 = target: T8, ETS2 (Homo sapiens, UniProt P15036 1-469)
T8 sequence: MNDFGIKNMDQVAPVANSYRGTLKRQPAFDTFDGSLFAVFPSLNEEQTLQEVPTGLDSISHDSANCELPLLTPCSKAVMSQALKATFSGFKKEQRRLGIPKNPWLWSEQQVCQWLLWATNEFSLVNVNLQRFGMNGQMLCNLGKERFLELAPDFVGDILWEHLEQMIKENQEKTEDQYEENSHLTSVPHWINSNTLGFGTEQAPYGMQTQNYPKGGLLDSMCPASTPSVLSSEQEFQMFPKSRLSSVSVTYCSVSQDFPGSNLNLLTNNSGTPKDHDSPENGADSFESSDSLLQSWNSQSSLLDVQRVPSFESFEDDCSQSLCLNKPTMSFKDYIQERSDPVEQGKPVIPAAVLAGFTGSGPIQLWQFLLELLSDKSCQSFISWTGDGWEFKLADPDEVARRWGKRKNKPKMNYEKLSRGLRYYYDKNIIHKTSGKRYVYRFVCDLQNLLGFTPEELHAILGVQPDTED
In short: as §1

SPDEF = target: T9, SPDEF (Homo sapiens, UniProt O95238 1-335)
T9 sequence: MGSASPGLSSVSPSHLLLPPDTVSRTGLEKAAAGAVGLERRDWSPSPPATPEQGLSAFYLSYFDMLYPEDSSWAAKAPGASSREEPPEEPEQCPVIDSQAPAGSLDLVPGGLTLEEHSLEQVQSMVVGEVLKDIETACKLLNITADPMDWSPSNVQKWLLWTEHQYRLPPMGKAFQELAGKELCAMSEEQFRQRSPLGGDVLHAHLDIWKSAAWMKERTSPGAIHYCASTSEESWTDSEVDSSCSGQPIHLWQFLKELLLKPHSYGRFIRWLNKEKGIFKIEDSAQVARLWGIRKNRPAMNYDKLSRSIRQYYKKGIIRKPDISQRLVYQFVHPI
In short: as §1

ETV7 = target: T10, ETV7 (Homo sapiens, UniProt Q9Y603 1-341)
T10 sequence: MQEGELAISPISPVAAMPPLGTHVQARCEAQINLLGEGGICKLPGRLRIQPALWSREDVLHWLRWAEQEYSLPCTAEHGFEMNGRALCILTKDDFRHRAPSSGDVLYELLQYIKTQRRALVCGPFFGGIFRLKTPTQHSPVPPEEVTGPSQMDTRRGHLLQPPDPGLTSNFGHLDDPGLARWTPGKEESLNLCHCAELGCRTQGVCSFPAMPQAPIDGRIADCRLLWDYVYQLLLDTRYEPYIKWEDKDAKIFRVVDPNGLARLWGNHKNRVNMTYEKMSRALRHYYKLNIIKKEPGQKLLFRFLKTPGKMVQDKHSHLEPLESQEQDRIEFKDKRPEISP
In short: as §1

ETV3 = target: T11, ETV3 (Homo sapiens, UniProt P41162-2 1-143)
T11 sequence: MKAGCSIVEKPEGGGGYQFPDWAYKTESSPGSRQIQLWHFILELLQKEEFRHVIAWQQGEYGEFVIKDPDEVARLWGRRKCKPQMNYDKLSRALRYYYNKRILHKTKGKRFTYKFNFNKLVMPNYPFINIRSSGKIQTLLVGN
In short: as §1

ELF4, sequence (Q99607 whole entry): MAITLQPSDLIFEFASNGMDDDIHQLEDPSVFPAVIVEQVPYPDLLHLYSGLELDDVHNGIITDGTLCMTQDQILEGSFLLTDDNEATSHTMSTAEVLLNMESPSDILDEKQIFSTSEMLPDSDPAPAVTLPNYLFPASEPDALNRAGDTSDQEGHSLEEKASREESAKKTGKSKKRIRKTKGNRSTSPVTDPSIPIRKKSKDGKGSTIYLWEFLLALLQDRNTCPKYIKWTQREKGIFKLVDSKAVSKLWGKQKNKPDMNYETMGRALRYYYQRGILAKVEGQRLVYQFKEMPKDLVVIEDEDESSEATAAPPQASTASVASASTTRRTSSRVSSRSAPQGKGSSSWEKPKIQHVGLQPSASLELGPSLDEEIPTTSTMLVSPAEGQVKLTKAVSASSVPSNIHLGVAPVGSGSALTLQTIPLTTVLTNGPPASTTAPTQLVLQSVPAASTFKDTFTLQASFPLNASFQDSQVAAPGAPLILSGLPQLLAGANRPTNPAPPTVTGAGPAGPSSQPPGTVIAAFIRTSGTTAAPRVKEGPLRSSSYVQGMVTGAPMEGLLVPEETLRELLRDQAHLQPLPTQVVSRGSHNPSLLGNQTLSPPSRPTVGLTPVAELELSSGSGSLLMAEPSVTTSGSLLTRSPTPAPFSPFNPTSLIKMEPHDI
ETV1, sequence (P50549 whole entry): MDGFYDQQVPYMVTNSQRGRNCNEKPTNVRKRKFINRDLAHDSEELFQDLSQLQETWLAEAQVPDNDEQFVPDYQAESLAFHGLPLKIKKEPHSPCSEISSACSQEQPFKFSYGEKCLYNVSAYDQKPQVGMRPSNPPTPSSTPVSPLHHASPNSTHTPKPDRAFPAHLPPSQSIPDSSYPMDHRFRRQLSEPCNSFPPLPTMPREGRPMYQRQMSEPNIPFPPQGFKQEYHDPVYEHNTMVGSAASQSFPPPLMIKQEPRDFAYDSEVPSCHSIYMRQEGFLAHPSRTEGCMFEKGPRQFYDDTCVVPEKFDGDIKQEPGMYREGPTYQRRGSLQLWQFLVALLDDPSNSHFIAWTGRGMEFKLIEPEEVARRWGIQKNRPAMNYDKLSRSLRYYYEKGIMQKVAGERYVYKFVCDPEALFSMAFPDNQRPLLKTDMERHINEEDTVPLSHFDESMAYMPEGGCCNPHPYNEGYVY
ELF1, sequence (P32519 whole entry): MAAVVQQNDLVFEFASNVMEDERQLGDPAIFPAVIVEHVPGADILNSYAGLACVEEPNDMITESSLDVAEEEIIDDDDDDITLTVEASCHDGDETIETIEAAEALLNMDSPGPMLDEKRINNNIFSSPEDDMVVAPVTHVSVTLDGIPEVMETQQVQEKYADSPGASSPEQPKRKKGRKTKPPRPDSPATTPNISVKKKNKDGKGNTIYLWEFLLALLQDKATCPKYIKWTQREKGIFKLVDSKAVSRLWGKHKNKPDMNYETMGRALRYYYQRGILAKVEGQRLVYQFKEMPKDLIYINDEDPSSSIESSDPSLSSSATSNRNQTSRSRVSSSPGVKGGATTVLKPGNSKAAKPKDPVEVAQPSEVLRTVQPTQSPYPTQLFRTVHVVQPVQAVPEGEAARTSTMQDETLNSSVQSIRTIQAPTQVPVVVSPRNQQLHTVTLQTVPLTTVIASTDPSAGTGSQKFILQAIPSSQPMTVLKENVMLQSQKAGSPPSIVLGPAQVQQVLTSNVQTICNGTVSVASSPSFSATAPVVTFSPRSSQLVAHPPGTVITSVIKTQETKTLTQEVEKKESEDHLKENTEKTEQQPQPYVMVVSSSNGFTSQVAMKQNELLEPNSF
SPIB, sequence (Q01892 whole entry): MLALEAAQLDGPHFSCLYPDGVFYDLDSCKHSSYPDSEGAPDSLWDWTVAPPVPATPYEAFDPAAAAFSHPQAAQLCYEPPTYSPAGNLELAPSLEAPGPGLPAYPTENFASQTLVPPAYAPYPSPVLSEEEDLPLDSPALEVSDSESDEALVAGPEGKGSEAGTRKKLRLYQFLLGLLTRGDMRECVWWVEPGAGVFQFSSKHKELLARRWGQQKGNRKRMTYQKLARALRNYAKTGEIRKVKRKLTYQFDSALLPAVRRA

GATGGG
binding signal (FLI1): 1.03 fold enrichment (6-mer frequency, TF over GST control) | binding signal (ELK1): 1.02 fold enrichment (6-mer frequency, TF over GST control) | binding signal (ELF1): 1 fold enrichment (6-mer frequency, TF over GST control) | binding signal (EHF): 1.02 fold enrichment (6-mer frequency, TF over GST control) | binding signal (SPIB): 1.12 fold enrichment (6-mer frequency, TF over GST control) | binding signal (SPIC): 1.08 fold enrichment (6-mer frequency, TF over GST control) | binding signal (ELF4): 1.01 fold enrichment (6-mer frequency, TF over GST control) | binding signal (ELK4): 1.01 fold enrichment (6-mer frequency, TF over GST control) | binding signal (ETV1): 1.04 fold enrichment (6-mer frequency, TF over GST control) | binding signal (ERF): 1 fold enrichment (6-mer frequency, TF over GST control) | binding signal (ETV3L): 1.02 fold enrichment (6-mer frequency, TF over GST control) | binding signal (ETS2): 1 fold enrichment (6-mer frequency, TF over GST control) | binding signal (SPDEF): 1.08 fold enrichment (6-mer frequency, TF over GST control) | binding signal (ETV7): 1.03 fold enrichment (6-mer frequency, TF over GST control) | binding signal (ETV3): 1.04 fold enrichment (6-mer frequency, TF over GST control)
